This note sets out measurements from PubChem BioAssay (NCI).

Where “and” joins values, the source holds several entries; their conditions need not be identical. Equal values may be shown once. Compounds without any hit were thinned out: in the full panel of roughly 83,000, 20% have a hit.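 Single-concentration screen, 48 h exposure, 96-well plates. Endpoint: percent growth. Below 10 = active.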 Calls of active or inactive are those of the source.

Holding throughout (assay): NCI-60 one-dose screen, 48 h (100 = growth as untreated, 0 = no growth, -100 = all killed)
One assay has as its system SK-MEL-2 melanoma. Conditions: 10 µM.
A further assay relates to EKVX NSCLC. The note with it: 10 µM.
The next assay has as its system SN12C renal. Conditions: 10 µM.
In the next assay the test system is UO-31 renal. Conditions: 10 µM.
For the next assay, the system named is TK-10 renal. Conditions: 10 µM.
In a further assay the test system is ACHN renal. Conditions: 10 µM.
The test system of the next assay is CAKI-1 renal. The note with it: 10 µM.
Another assay concerns A498 renal. The note with it: 10 µM.
Another assay concerns CCRF-CEM leukemia. Conditions: 10 µM.
Another assay relates to MOLT-4 leukemia. The note with it: 10 µM unless noted.
In another assay the test system is SR leukemia. Conditions: 10 µM.
The next assay concerns RPMI-8226 leukemia. The note with it: 10 µM.
The next assay relates to OVCAR-8 ovarian. Conditions: 10 µM.
The test system of the next assay is OVCAR-5 ovarian. The note with it: 10 µM.
The next assay concerns OVCAR-4 ovarian. Conditions: 10 µM.
For a further assay, the system named is SK-OV-3 ovarian. Conditions: 10 µM.
A further assay has as its system IGROV1 ovarian. The note with it: 10 µM.
The next assay relates to OVCAR-3 ovarian. Conditions: 10 µM.
A further assay has as its system HS 578T breast. Conditions: 10 µM.
A further assay deals with NCI/ADR-RES ovarian. The note with it: 10 µM.

For `N#C/C(=C/N1C(=O)/C(=C/c2ccc([N+](=O)[O-])cc2)SC1=S)c1nc2ccccc2s1`, the growth was 94.4% (inactive) in the assay with SK-MEL-2 melanoma; 82.3% (inactive) in the assay with EKVX NSCLC; 89.3% (inactive) in the assay on SN12C renal; 64% (inactive) in the assay with UO-31 renal; 96.3% (inactive) in the assay on TK-10 renal; 86.5% (inactive) in the assay with ACHN renal. Moreover, the growth in the assay on CAKI-1 renal is 97% (inactive); with A498 renal, 6.8% (active); with CCRF-CEM leukemia it was 84% (inactive); with MOLT-4 leukemia, 78.8% (inactive); in the assay on SR leukemia, 73.8% (inactive); with RPMI-8226 leukemia, 67.4% (inactive). The growth in the assay on OVCAR-8 ovarian is 88.4% (inactive); in the assay with OVCAR-5 ovarian, 90.3% (inactive); with OVCAR-4 ovarian, 104% (inactive); with SK-OV-3 ovarian, 82.4% (inactive); in the assay on IGROV1 ovarian, 69.8% (inactive); in the assay on OVCAR-3 ovarian, 82.2% (inactive). The growth in the assay with HS 578T breast was 90.4% (inactive); with NCI/ADR-RES ovarian it was 92.3% (inactive).

For the molecule `Nc1nc(N)c2cc(Sc3ccc4ccccc4c3)ccc2n1`, the growth was 75.3% (inactive) in the assay with SK-MEL-2 melanoma; 38.2% (inactive) with EKVX NSCLC; 27.9% (inactive) in the assay on SN12C renal; 22% (inactive) in the assay on UO-31 renal; 49.5% (inactive) in the assay with TK-10 renal; 28.2% (inactive) in the assay with ACHN renal. The growth was 17.3% (inactive) in the assay with CAKI-1 renal; 58.5% (inactive) with A498 renal; 38.2% (inactive) with CCRF-CEM leukemia; 18.4% (inactive) in the assay on MOLT-4 leukemia; -26.3% (active) with SR leukemia; -11.9% (active) in the assay with RPMI-8226 leukemia. Moreover, the growth in the assay with OVCAR-8 ovarian is 34.8% (inactive); in the assay on OVCAR-5 ovarian it was 50.5% (inactive); in the assay on SK-OV-3 ovarian, 62.3% (inactive); with IGROV1 ovarian it was 27.8% (inactive); in the assay on HS 578T breast it was 61.7% (inactive); with NCI/ADR-RES ovarian, 43.9% (inactive).

For `O=Nc1ccc(Nc2ccccc2)cc1`, the growth in the assay with SK-MEL-2 melanoma was 109% (inactive); in the assay on EKVX NSCLC it was 89.2% (inactive); in the assay with SN12C renal, 95.6% (inactive); in the assay on UO-31 renal, 53.9% (inactive); in the assay with TK-10 renal it was 116% (inactive); in the assay on ACHN renal, 41.5% (inactive). Also, the growth in the assay on CAKI-1 renal was 66.1% (inactive); in the assay with A498 renal, 87.2% (inactive); in the assay with CCRF-CEM leukemia, 2.09% (active); with MOLT-4 leukemia, 15% (inactive); with SR leukemia it was 28.2% (inactive); with RPMI-8226 leukemia, 27.1% (inactive). Moreover, the growth was 66.4% (inactive) in the assay on OVCAR-8 ovarian; 103% (inactive) with OVCAR-5 ovarian; 57.3% (inactive) in the assay on OVCAR-4 ovarian; 108% (inactive) in the assay on SK-OV-3 ovarian; 102% (inactive) in the assay on IGROV1 ovarian; 111% (inactive) in the assay on HS 578T breast. The growth with NCI/ADR-RES ovarian was 87.9% (inactive).

For the molecule `Cn1c2nc3ccccc3c-2nc2ccccc21`, the growth is 113% (inactive) and 112% (inactive) in the assay with SK-MEL-2 melanoma; 81.2% (inactive) with EKVX NSCLC; 95% (inactive) and 87.7% (inactive) in the assay with SN12C renal; 71.9% (inactive) and 48.3% (inactive) with UO-31 renal; 113% (inactive) and 109% (inactive) in the assay with TK-10 renal; 94.4% (inactive) and 79.1% (inactive) in the assay on ACHN renal. Besides, the growth is 73.9% (inactive) and 93.6% (inactive) with CAKI-1 renal; 45.9% (inactive) and 80.3% (inactive) in the assay with A498 renal; 95.8% (inactive) and -21.8% (active) with CCRF-CEM leukemia; 97.9% (inactive) and 96.7% (inactive) with MOLT-4 leukemia; 83.5% (inactive) and 91.1% (inactive) in the assay on SR leukemia; 94.9% (inactive) and 96.8% (inactive) in the assay with RPMI-8226 leukemia. Further, the growth is 93% (inactive) and 88.6% (inactive) in the assay on OVCAR-8 ovarian; 103% (inactive) and 86.9% (inactive) with OVCAR-5 ovarian; 89.5% (inactive) and 80.5% (inactive) with OVCAR-4 ovarian; 91.2% (inactive) and 90.8% (inactive) in the assay on SK-OV-3 ovarian; 79.8% (inactive) and 61.6% (inactive) in the assay on IGROV1 ovarian; 83.4% (inactive) and 87.5% (inactive) with HS 578T breast. Also, the growth in the assay on NCI/ADR-RES ovarian is 99.3% (inactive) and 93.6% (inactive).

Turning to `Cn1ncc2cc3c(Nc4ccc(Cl)cc4)cccc3nc21`, the growth in the assay on SK-MEL-2 melanoma is 99.4% (inactive); in the assay with EKVX NSCLC, 76.7% (inactive); in the assay on SN12C renal, 93.7% (inactive); in the assay on UO-31 renal, 62.5% (inactive); with TK-10 renal, 92.9% (inactive); with ACHN renal it was 90.5% (inactive). In addition, the growth in the assay on CAKI-1 renal was 88.6% (inactive); with A498 renal it was 75.4% (inactive); with CCRF-CEM leukemia it was 95.5% (inactive); in the assay with MOLT-4 leukemia it was 89% (inactive); in the assay on SR leukemia it was 84.8% (inactive); in the assay on RPMI-8226 leukemia, 79% (inactive). The growth with OVCAR-8 ovarian is 89.8% (inactive); with OVCAR-5 ovarian, 109% (inactive); in the assay with OVCAR-4 ovarian, 88.2% (inactive); in the assay with SK-OV-3 ovarian, 94.7% (inactive); with IGROV1 ovarian it was 95.8% (inactive); with HS 578T breast, 89% (inactive). The growth with NCI/ADR-RES ovarian was 89.1% (inactive).

With `COc1ccc2c(c1)[nH]c1c(/C=C/c3ccccc3)nccc12`, the growth in the assay with SK-MEL-2 melanoma is 89.5% (inactive); with EKVX NSCLC it was 62.2% (inactive); with SN12C renal, 78.7% (inactive); in the assay with UO-31 renal it was 25.7% (inactive); in the assay with TK-10 renal, 81.2% (inactive); with ACHN renal, 61.1% (inactive). The growth in the assay with CAKI-1 renal is 58.4% (inactive); in the assay with A498 renal, 71.2% (inactive); with CCRF-CEM leukemia it was 65% (inactive); in the assay with MOLT-4 leukemia, 48% (inactive); in the assay on SR leukemia, 29.3% (inactive); in the assay with RPMI-8226 leukemia it was 25.2% (inactive). Besides, the growth with OVCAR-5 ovarian was 74.2% (inactive); with OVCAR-4 ovarian, 21.4% (inactive); with SK-OV-3 ovarian it was 65.1% (inactive); in the assay with IGROV1 ovarian, -15.7% (active); in the assay with HS 578T breast it was 70.4% (inactive); in the assay on NCI/ADR-RES ovarian, 53.4% (inactive).

On to `NCc1c(O)ccc2ccccc12`, for which the growth in the assay on SK-MEL-2 melanoma is 98.2% (inactive); in the assay on EKVX NSCLC, 106% (inactive); in the assay with SN12C renal it was 90.9% (inactive); with UO-31 renal it was 81.3% (inactive); with TK-10 renal, 108% (inactive); in the assay on ACHN renal it was 103% (inactive). For the same molecule, the growth in the assay on CAKI-1 renal is 74.3% (inactive); with A498 renal, 105% (inactive); in the assay on CCRF-CEM leukemia, 93% (inactive); with MOLT-4 leukemia, 93.3% (inactive); in the assay with SR leukemia, 87.8% (inactive); in the assay on RPMI-8226 leukemia, 101% (inactive). In addition, the growth in the assay on OVCAR-8 ovarian was 103% (inactive); in the assay with OVCAR-5 ovarian, 96.9% (inactive); in the assay on OVCAR-4 ovarian, 111% (inactive); in the assay with SK-OV-3 ovarian, 96.9% (inactive); with IGROV1 ovarian it was 94.7% (inactive); in the assay on HS 578T breast, 94.5% (inactive). In addition, the growth with NCI/ADR-RES ovarian is 103% (inactive).

With `O=C(CNS(=O)(=O)Cc1ccccc1)NNc1ccccc1`, the growth with SK-MEL-2 melanoma was 97.1% (inactive); in the assay on EKVX NSCLC, 53.3% (inactive); with SN12C renal, 75% (inactive); with UO-31 renal it was 35.7% (inactive); with TK-10 renal, 90.6% (inactive); in the assay with ACHN renal it was 36.7% (inactive). The growth in the assay with CAKI-1 renal was 39.8% (inactive); with A498 renal, 108% (inactive); with CCRF-CEM leukemia, 45.2% (inactive); in the assay on MOLT-4 leukemia it was 35.4% (inactive); in the assay with SR leukemia, 39.2% (inactive); in the assay with RPMI-8226 leukemia, 62.4% (inactive). Besides, the growth in the assay with OVCAR-8 ovarian is 58.4% (inactive); with OVCAR-5 ovarian it was 68.6% (inactive); with OVCAR-4 ovarian it was 42.6% (inactive); in the assay on SK-OV-3 ovarian, 78.7% (inactive); with IGROV1 ovarian, 65.5% (inactive); in the assay on NCI/ADR-RES ovarian, 67% (inactive).
